Source: paper PMC9838217, “Structure of SALL4 zinc finger domain reveals link between AT-rich DNA binding and Okihiro syndrome”
Numbering of substitutions follows the chain as printed.

What was measured:
Assay in all cases: HT-SELEX; high values mean tight binding
Conditions in all cases: protein: recombinant; vector His6-GST; dsDNA, one strand shown
SALL4 ZFC4 WT (HT-SELEX) = molecular target: T1, SALL4 ZFC4 WT (HT-SELEX) (Mus musculus, UniProt Q8BX22 870-940)
T1 sequence: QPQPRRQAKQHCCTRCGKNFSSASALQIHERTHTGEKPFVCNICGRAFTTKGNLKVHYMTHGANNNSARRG
Procedure, shortened: (§1)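 In triplicate selections of up to 6 cycles, purified recombinant mouse SALL4 zinc finger cluster 4 (residues 870–940, 1 µg) was incubated 10 min at room temperature with library DNA (1.5 µg, then 200 ng) in 100 µl of 10 mM Tris–HCl pH 7.5, 50 mM NaCl, poly(dI-dC) and DTT, and complexes were captured on Ni2+ beads, washed and PCR-amplified. Sequencing was done on MiSeq with scanning for 6-mers. The binding signal is each canonical k-mer's read fraction, reported as fold change against the initial random library.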

[1] = molecular target: T2, SALL4 ZFC4 R900W (HT-SELEX) (Mus musculus, UniProt Q8BX22 870-940, R900W)
T2 sequence: T1 sequence with R31W
Procedure, shortened: as §1

[2] = molecular target: T3, SALL4 ZFC4 G921D (HT-SELEX) (Mus musculus, UniProt Q8BX22 870-940, G921D)
T3 sequence: T1 sequence with G52D
Procedure, shortened: as §1

Row | Sequence | binding signal (SALL4 ZFC4 WT (HT-SELEX)) [fold-change vs cycle 0] | binding signal [1] [fold-change vs cycle 0] | binding signal [2] [fold-change vs cycle 0]
1 | TAAAAA | 3.23 ± 0.33 | 2.2 ± 0.213 | 1.92 ± 0.229
2 | AAGGCT | 0.61 ± 0.0387 | 0.726 ± 0.0643 | 0.8372 ± 0.00507
3 | ATCGAT | 1.23 ± 0.075 | 1.21 ± 0.0415 | 1.3 ± 0.0771
4 | CCGATC | 0.399 ± 0.0279 | 0.473 ± 0.0177 | 0.64 ± 0.0658
5 | GAGTCA | 0.822 ± 0.0312 | 0.955 ± 0.0308 | 0.993 ± 0.0145
6 | AAGAGT | 1.418 ± 0.0105 | 1.59 ± 0.0431 | 1.48 ± 0.0973
7 | AGTCGA | 0.617 ± 0.0356 | 0.697 ± 0.0314 | 0.807 ± 0.0559
8 | CAATCG | 0.623 ± 0.00929 | 0.726 ± 0.0311 | 0.821 ± 0.0438
9 | TCCGAA | 0.618 ± 0.0382 | 0.692 ± 0.0361 | 0.791 ± 0.046
10 | ACTTAT | 2.49 ± 0.156 | 2.19 ± 0.135 | 1.9 ± 0.197
11 | AGATAT | 2.61 ± 0.24 | 2.08 ± 0.11 | 1.86 ± 0.213
12 | ACATAC | 1.3 ± 0.0628 | 1.4 ± 0.0493 | 1.33 ± 0.0922
13 | ACCCAA | 0.736 ± 0.034 | 0.839 ± 0.0217 | 0.873 ± 0.0335
14 | CTTGCA | 0.697 ± 0.0262 | 0.7756 ± 0.00768 | 0.856 ± 0.0345
15 | CCACCA | 0.417 ± 0.0318 | 0.471 ± 0.033 | 0.582 ± 0.0561
16 | CATAGC | 0.663 ± 0.0317 | 0.746 ± 0.0368 | 0.844 ± 0.0408
17 | ACGGAC | 0.337 ± 0.0313 | 0.425 ± 0.0312 | 0.526 ± 0.0575
18 | ACCGTC | 0.344 ± 0.0295 | 0.418 ± 0.0372 | 0.528 ± 0.0646
19 | TACCAA | 1.27 ± 0.0357 | 1.33 ± 0.0163 | 1.32 ± 0.055
20 | GTACCA | 0.755 ± 0.0123 | 0.835 ± 0.0283 | 0.893 ± 0.0178
21 | ACCGAG | 0.423 ± 0.0215 | 0.496 ± 0.0188 | 0.586 ± 0.0556
22 | GGTGAA | 0.8 ± 0.0301 | 0.905 ± 0.0496 | 0.952 ± 0.0511
23 | ATTACC | 1.49 ± 0.0761 | 1.51 ± 0.105 | 1.43 ± 0.105
24 | GAGTGC | 0.332 ± 0.0145 | 0.398 ± 0.019 | 0.554 ± 0.055
25 | AGCGTA | 0.55 ± 0.0304 | 0.623 ± 0.0245 | 0.723 ± 0.0232
26 | GAATAA | 2.13 ± 0.0471 | 2.1 ± 0.122 | 1.82 ± 0.178
27 | ACACCT | 0.834 ± 0.0401 | 0.949 ± 0.0347 | 0.979 ± 0.022
28 | GATTGC | 0.641 ± 0.0324 | 0.711 ± 0.00883 | 0.817 ± 0.0343
29 | AGTGAA | 1.35 ± 0.0774 | 1.52 ± 0.125 | 1.39 ± 0.134
30 | AAAAAA | 2.68 ± 0.235 | 1.98 ± 0.146 | 1.76 ± 0.185
